Experimental data: PubChem BioAssay (NCATS)
Inconclusive results are not listed. Entries that show only a call come without a potency. The source made the active and inactive calls. Calls follow the shape of the dose curve; as a rule, active = well fitted inhibition curve with a large enough effect; inconclusive = small, poorly fitted or top-dose-only effect; inactive = flat fitted curve, though single readings scatter.
Potency is read from the fitted curve at half-maximal effect.

Each molecule was assayed against Ubiquitin carboxyl-terminal hydrolase 1 (Homo sapiens) (UniProt O94782) (assay: Inhibitors of USP1/UAF1: Pilot qHTS (AID 504865; also: nearly all actives have a fitted effect of over 35% in size)). Details: purified USP1/UAF1, Ub-rhodamine cleavage fluorescence; series mostly up to 114 µM.
Ubiquitin carboxyl-terminal hydrolase 1 (Homo sapiens), sequence (O94782 whole entry, looked up): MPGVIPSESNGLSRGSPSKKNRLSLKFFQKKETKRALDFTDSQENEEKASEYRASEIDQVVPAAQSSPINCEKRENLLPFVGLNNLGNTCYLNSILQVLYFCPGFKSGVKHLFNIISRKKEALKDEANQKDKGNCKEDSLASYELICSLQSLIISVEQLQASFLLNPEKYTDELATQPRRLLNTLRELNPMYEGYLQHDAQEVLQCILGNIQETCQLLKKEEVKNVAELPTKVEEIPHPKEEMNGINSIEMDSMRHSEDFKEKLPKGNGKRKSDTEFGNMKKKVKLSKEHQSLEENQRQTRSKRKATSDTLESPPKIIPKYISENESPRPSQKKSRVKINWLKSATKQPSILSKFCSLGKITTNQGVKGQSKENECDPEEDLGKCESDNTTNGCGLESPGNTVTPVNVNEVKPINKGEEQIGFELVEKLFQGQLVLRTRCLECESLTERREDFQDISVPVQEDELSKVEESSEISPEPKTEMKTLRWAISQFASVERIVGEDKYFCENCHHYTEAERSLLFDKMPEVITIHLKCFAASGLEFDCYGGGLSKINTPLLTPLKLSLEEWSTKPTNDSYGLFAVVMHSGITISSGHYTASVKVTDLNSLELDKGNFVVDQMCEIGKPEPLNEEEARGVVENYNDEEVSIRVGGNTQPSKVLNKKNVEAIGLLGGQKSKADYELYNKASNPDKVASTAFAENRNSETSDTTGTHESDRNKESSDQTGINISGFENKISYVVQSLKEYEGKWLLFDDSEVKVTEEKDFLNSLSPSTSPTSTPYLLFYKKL
Outline: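 Kinetic fluorescence assay: 1nM USP1/UAF1, 15 min compound preincubation, then 150nM Ub-Rho; 480/540 nm.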
CCC(=O)c1c(O)cc(O)cc1O was tested, and the Potency was “inactive”.
CCCCC1=NC2(CCCC2)C(=O)N1Cc1ccc(-c2ccccc2-c2nn[nH]n2)cc1 was tested, and the Potency was “inactive”.
In the case of COc1cc(OC)cc(OC)c1, the Potency is reported as “inactive”.
For O=C(O)CNC(=O)c1ccccc1, the Potency was “inactive”.
CC(=O)N/N=C/c1ccc([N+](=O)[O-])o1 was tested, and the Potency was “inactive”.
In the case of CN1CCN(C(c2ccccc2)c2ccccc2)CC1, the Potency is reported as “inactive”.
O=C(COc1ccc(Cl)cc1)N1CCN(Cc2ccc3c(c2)OCO3)CC1 was tested, and the Potency was “inactive”.
In the case of OC(CCN1CCCCC1)(c1ccccc1)c1ccccc1, the Potency is reported as “inactive”.
CCC(C(=O)OCCN(CC)CC)c1ccccc1 (stereo unspecified) was tested, and the Potency was “inactive”.
With CCCCCCCCCCCCCCCCOP(=O)([O-])OCC[N+](C)(C)C the Potency was “inactive”.
For COc1ccc(/C=C/C(=O)c2ccc(OC)cc2OC)cc1, the Potency was “inactive”.
For Oc1ccc(Cl)c2cccnc12, the Potency was “inactive”.
For CC(C)N=C(N)/N=C(\N)Nc1ccc(Cl)cc1, the Potency was “inactive”.
With CCCCCCCCCCCCCCCC[N+](C)(C)CCN(Cc1ccc(OC)cc1)c1ncccn1 the Potency was 31.6 µM (active).
CC(=O)Nc1c(I)cc(I)c(C(=O)O)c1I was tested, and the Potency was “inactive”.
COC(=O)[C@@H]1CC2=CC(=O)CC[C@]2(C)[C@@]23O[C@@H]2C[C@@]2(C)[C@@H](CC[C@@]24CCC(=O)O4)[C@H]13 was tested, and the Potency was “inactive”.
For CN(C)CCCOc1nn(Cc2ccccc2)c2ccccc12, the Potency was “inactive”.
For O=C(CCCN1CCC(O)(c2ccc(Br)cc2)CC1)c1ccc(F)cc1, the Potency was “inactive”.
With CCN(CC)CCOC(=O)C(c1ccccc1)C1CCCCC1 (stereo unspecified) the Potency was “inactive”.
In the case of NCCc1ccn[nH]1, the Potency is reported as “inactive”.
With COc1ccc(CN2CCN(C(c3ccc(F)cc3)c3ccc(F)cc3)CC2)c(OC)c1OC the Potency was “inactive”.
